Screens as filed in PubChem BioAssay.
HUVEC tox IL1B = toxic to HUVEC cells under IL-1B stimulation; HUVEC cell count loss, Hoechst imaging, IL-1B stimulated; cell count reduction, % at 2 µM; hit rate 0.41% among 94,000; AID 845;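 active = cell count reduction more than 3 SD above the screen-wide mean, cut at about 70% in these data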;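 also: normalized per plate to untreated control cells as the no-loss baseline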
ERa SRC1 pot = ER-alpha (human) coactivator binding potentiation. coactivator binding (% of control), % at 25.6 µM. P03372. hit rate 1.3% among 86,000. TR-FRET ERalpha-LBD/SRC-Cy5 coactivator binding, 2 h; 100 = basal binding, no effect; in the data active = activity above about 200%;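 also: binding measured in presence of low estradiol as agonist stimulus; 0% = peptide alone without receptor and 100% = receptor with peptide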
Target sequence (P03372 whole entry, looked up, the tested form may be a part): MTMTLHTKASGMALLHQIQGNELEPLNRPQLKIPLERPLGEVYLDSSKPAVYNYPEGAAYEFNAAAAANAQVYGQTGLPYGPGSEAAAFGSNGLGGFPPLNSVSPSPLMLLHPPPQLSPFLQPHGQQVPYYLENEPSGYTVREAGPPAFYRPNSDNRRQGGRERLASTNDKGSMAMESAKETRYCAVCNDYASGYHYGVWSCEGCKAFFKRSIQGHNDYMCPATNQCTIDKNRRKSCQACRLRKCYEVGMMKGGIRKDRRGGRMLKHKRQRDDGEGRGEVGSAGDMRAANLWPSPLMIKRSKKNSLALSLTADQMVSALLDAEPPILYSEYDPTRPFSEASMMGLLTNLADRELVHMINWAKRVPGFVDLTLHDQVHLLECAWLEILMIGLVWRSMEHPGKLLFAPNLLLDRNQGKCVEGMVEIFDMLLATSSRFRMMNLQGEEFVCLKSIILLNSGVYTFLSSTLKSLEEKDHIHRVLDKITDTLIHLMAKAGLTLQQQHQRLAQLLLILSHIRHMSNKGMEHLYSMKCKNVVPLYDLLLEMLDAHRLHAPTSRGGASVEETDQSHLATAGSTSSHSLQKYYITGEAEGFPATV
ERa coact inh = blocks coactivator binding to human estrogen receptor alpha | AID 629 | TR-FRET ER-alpha LBD / SRC-1 peptide, estradiol-bound | hit rate 1.7% among 86,000 | inhibition, % at 25.6 µM; in the data active = inhibition above about 50%;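 also: 0% = receptor plus peptide control and 100% = peptide only without receptor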
IL1B NFkB pot = enhances IL-1B driven NFkB nuclear translocation | HUVEC IL-1B NFkB p65 nuclear translocation imaging | activation, % at 2 µM | hit rate 0.3% among 94,000;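 active = activation above 40%, about the mean plus 3 SD, also judged a hit on visual image review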;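 also: percent activation is computed from the nuclear over cytoplasmic p65 intensity ratio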
ERb SRC1 inh = blocks coactivator binding to human estrogen receptor beta; inhibition, % at 25.6 µM; AID 633; hit rate 1.3% among 86,000; TR-FRET ER-beta LBD / SRC1-Cy5 peptide binding; receptor agonist-loaded with 1 µM estradiol;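 active = compounds whose percent inhibition of the receptor-coactivator binding signal exceeds about 50% in the single-dose screen, limit read from the data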;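 also: 0% = receptor plus peptide wells without compound and 100% = peptide-only wells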
NFkB transloc inh = blocks IL-1B driven NFkB nuclear translocation in HUVEC cells; HUVEC IL-1B NFkB p65 nuclear translocation imaging; inhibition, % at 2 µM; hit rate 0.43% among 94,000; AID 796;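 active = inhibition above about 30% together with a positive call from visual inspection of the well image, limit read from the data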;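 also: nuclear over cytoplasmic p65 intensity ratio measured by imaging; 0% = IL-1B stimulated DMSO wells and 100% = unstimulated DMSO wells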
Starred values were filed as active, the others as inactive; x = not tested or not shown; [ ] = another dose, or the depositor's remark. This is a sample that favours compounds with a hit; in the whole collection about 3.6% have one here.

SMILES | HUVEC tox IL1B | ERa SRC1 pot | ERa coact inh | IL1B NFkB pot | ERb SRC1 inh | NFkB transloc inh
Cc1ccc(S(=O)(=O)Nc2cccc(NC(=O)CN3CCCCC3)c2)cc1 | -2 | x | x | -8 | x | 8
c1ccc(CC2CCN(c3nc(N4CCOCC4)nc(N4CCOCC4)n3)CC2)cc1 | 2 | 127 | -24 | 20 | -33 | -20
CCOC(=O)Cn1c(C)c(Br)c(=O)c2cccc(C)c21 | -5 | 125 | -9 | -8 | -6 | 8
COc1ccc(-c2nnc3ccc(SC)nn23)cc1 | -5 | 101 | 0 | -10 | -5 | 10
COc1cccc(/C=N/n2c(-c3cccs3)n[nH]c2=S)c1 | -9 | x | x | 11 | x | -11
Cc1ccc(S(=O)(=O)c2cc3c(=O)n4ccccc4nc3n(Cc3ccco3)c2=N)cc1 | 4 | 83 | 47 | 1 | 63*[fluorescence artefact?] | -1
Cc1c(C)n(C(=O)CN2CCC(C)CC2)c2ccccc12 | -8 | 102 | -3 | -2 | -8 | 2
Cc1ccc(OC(C)c2nnc(N)s2)cc1Cl (stereo unspecified) | 92* | 105 | 2 | -97 | -1 | 97*
CCC(C)(C)n1nnnc1C(c1ccc(C)cc1)N(Cc1ccco1)Cc1cccs1 (stereo unspecified) | 2 | 72 | 2 | -5 | 1 | 5
CCCCNC(=O)CCn1nc(-c2ccccc2)ccc1=O | -4 | 86 | 0 | 53* | -3 | -53
Cc1ccc(S(=O)(=O)Nc2nncs2)cc1 | -30 | 111 | 0 | 55* | 7 | -55
O=C(CSc1ncnc2c1oc1ccccc12)N1CCCc2ccccc21 | -24 | 202*[fluorescence artefact?] | 33 | -3 | 39 | 3
CC1=C(C(=O)Nc2ccccc2)C(c2ccc(C)o2)n2c(s/c(=C\c3ccco3)c2=O)=N1 (stereo unspecified) | -10 | 78 | 19 | -12 | 32 | 12
CCCC(=O)Nc1ccc(NC(=O)C2CC2)cn1 | 13 | 108 | -4 | 8 | 3 | -8
COCCn1c(SCc2ccc(C(=O)OC)o2)nc2cc(Cl)ccc2c1=O | 8 | 98 | 0 | -3 | 6 | 3
O=C(c1ccccc1Nc1ccc(SC(F)F)cc1)N1CCCCCC1 | 2 | 103 | 2 | 7 | -7 | -7
O=c1[nH]c2cc3c(cc2cc1C(c1nnnn1C1CCCCC1)N1CCSCC1)OCCO3 (stereo unspecified) | -155 | 254*[fluorescence artefact?] | 21 | -3 | 35 | 3
CCCCOC(=O)Nc1cc(C(=O)OC)ccc1C(=O)OC | x | 112 | 3 | x | -4 | x
O=C(C1COc2ccccc2O1)N1CCc2ccccc21 (stereo unspecified) | 3 | 345*[fluorescence artefact?] | 21 | 3 | 34 | -2
Cc1cc2oc(=O)cc(CN3CCCc4ccccc43)c2cc1C | x | 231*[fluorescence artefact?] | 6 | x | 8 | x
CCOC(=O)c1sc(NC(=O)CSc2nc3c(cc2C#N)CCC3)c(C#N)c1C | 12 | 111 | -1 | 1 | 11 | -1
COc1ccc2c(CC(=O)OCC(=O)c3ccc(F)cc3)coc2c1 | -11 | 106 | -11 | -4 | 6 | 4
COc1ccc(NC(=O)CN(c2ccccc2)S(=O)(=O)N(C)C)cc1OC | -9 | 69 | 63*[fluorescence artefact?] | 2 | 57* | -2
CCCn1c(SCC#N)nc2c(c1=O)C1(CCCC1)Cc1ccccc1-2 | 93* | 103 | -5 | -18 | -2 | 18
COC(=O)c1ccc(Oc2nc(C)cc(Oc3ccccc3)n2)cc1 | 90* | x | x | 27 | x | -27
SMILES | HUVEC tox IL1B | ERa SRC1 pot | ERa coact inh | IL1B NFkB pot | ERb SRC1 inh | NFkB transloc inh
COc1ccc(/C=N/Nc2ncc(-c3ccccc3)cn2)c(OC)c1 | -18 | 422*[fluorescence artefact?] | 38 | -16 | 27 | 16
N=c1c(C(=O)NCc2ccco2)cc2c(=O)n3ccccc3nc2n1Cc1ccc(Cl)cc1 | 1 | 75 | 80*[fluorescence artefact?] | -5 | 58*[fluorescence artefact?] | 5
O=C(NCCN1CCN(c2ccccc2)CC1)c1ccc(NC(=O)C2CCCO2)cc1 (stereo unspecified) | 6 | 87 | -6 | -4 | 12 | 4
CCOC(=O)C1=C(C)Nc2nnnn2C1c1ccccc1Cl (stereo unspecified) | -31 | 92 | -22 | 46* | -21 | -46
Cc1nc(SCC(=O)Nc2ccc(C)c(F)c2)c2oc3ccccc3c2n1 | -50 | 840*[fluorescence artefact?] | -35 | 10 | -38 | -10
NS(=O)(=O)c1ccc(CCNC(=O)c2cccnc2)cc1 | 65 | 106 | -5 | 16 | -4 | -16
Cc1ccc(S(=O)(=O)N2CCN(C(=O)c3ccccc3)CC2)cc1 | -6 | 100 | 2 | 25 | 5 | -25
CC(NS(=O)(=O)c1ccccc1)C(=O)Nc1nccs1 (stereo unspecified) | -11 | 91 | 15 | 44* | 17 | -44
CCOC(=O)c1cc2sc(C)cc2n1CC(=O)NCc1ccc(F)cc1 | 6 | 238*[fluorescence artefact?] | 5 | -8 | 34 | 8
CC(C)C(OC(=O)c1nsc(Cl)c1Cl)C(=O)NCc1ccc2c(c1)OCO2 (stereo unspecified) | 86* | x | x | -96 | x | -5
CCOC(=O)c1sc(Nc2cccc(C)c2C)nc1C | -22 | 105 | -5 | 7 | -1 | -7
COc1ccccc1CN(Cc1nc2ccccc2c(=O)[nH]1)S(=O)(=O)c1ccc2ccccc2c1 | -22 | 280* | 25 | 13 | 20 | -13
COc1ccc(OC)c(/C=N/c2oc(-c3ccco3)c(-c3ccco3)c2C#N)c1 | -4 | 41 | 62* | 7 | 73* | -7
O=C(c1ccco1)N1CCN(C(=O)c2cc(-c3ccccn3)nc3ccc(Cl)cc23)CC1 | -46 | 44 | 64*[fluorescence artefact?] | 3 | 54*[fluorescence artefact?] | -3
CCOC(=O)c1[nH]c(C)c(C(=O)NC2CCCCC2)c1C | -2 | 122 | -8 | 39 | 5 | -39
N#C/C(=C(\O)Cc1ccccc1)c1nc2ccccc2[nH]1 | 10 | 409*[fluorescence artefact?] | 11 | 25 | 21 | -25
CCCCCc1nnc(NC(=O)C(=O)OCC)s1 | -1 | 79 | -5 | 2 | 0 | -2
Cc1cc(=O)oc2cc(OCC(=O)Nc3nnc(C(C)C)s3)ccc12 | 16 | 488* | 26 | 2 | 9 | -2
N#Cc1ccc(-c2ccc3c(c2)OCO3)nc1SCC(=O)OCc1ccccc1 | -10 | 246*[fluorescence artefact?] | 17 | 5 | -5 | -5
Fc1cccc2sc(Nc3nnc(-c4ccccc4)o3)nc12 | -26 | 92 | 17 | 35 | 7 | -34
CSc1ccc2[nH]c(=O)cc(C)c2c1 | -33 | 105 | 0 | -6 | 0 | 6
Cc1nnc2sc(-c3ccc(NC(=O)CSc4ccc(Cl)cc4)cc3)nn12 | 29 | 130 | 49 | 32 | 47 | -32
CCN(CC)c1ccc2cc(C=O)c(=O)oc2c1 | -7 | 110 | -4 | 72* | 3 | -72
COc1ccc(N2CCN(Cc3cc(=O)oc4cc(-c5ccccc5)c(O)cc34)CC2)cc1 | -81 | 70 | 64*[fluorescence artefact?] | 8 | 43 | -8
COc1ccc(OC)c(N(CC(N)=O)S(=O)(=O)c2ccc(OC)c(OC)c2)c1 | -6 | 99 | 2 | 29 | -7 | -29
